An excerpt weighted towards active compounds, which were near 1.5% of everything screened.
FEN1 inh: qHTS Assay for the Inhibitors of Human Flap endonuclease 1 (FEN1). P39748. Recombinant FEN1 flap cleavage, fluorescence, 15 min. Potency, µM (top dose mostly 114 µM), for the others: top-dose activity change, negative = inhibition, hits mostly inhibitors. hit rate 0.35% among 390,000. AID 588795, 2011; also: potency is read from the fitted curve at half-maximal effect; nearly all actives have a fitted effect of over 65% in size
Target sequence (P39748 whole entry, looked up): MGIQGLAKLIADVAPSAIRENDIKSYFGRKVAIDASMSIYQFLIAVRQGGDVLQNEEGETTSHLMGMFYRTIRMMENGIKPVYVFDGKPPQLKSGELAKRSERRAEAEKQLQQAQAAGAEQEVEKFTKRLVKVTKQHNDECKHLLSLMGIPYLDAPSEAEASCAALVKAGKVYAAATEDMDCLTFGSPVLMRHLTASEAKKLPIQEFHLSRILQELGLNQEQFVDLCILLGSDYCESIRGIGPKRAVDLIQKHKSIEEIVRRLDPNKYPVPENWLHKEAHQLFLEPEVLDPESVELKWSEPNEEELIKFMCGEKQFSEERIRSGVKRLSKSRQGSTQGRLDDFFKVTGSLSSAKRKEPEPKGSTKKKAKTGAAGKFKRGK
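Enzyme 10 nM, 15 min RT preincubation with compound; start with substrate 50 nM final; reads at 0 and 15 min; qHTS titration, four-parameter Hill fit.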
BLM inh: qHTS Assay for Inhibitors of Bloom's syndrome helicase (BLM). RecQ-like DNA helicase BLM (Homo sapiens), P54132. recombinant BLM DNA unwinding, fluorescence dequenching. Potency, µM (series often up to 56.1 µM), for inactives: at the highest dose activity change, negative = inhibition, usual class: inhibitors. hit rate 0.2% among 350,000. AID 2528, 2010;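 also: potency is read from the fitted curve at half-maximal effect; plate controls were vehicle for no effect and no enzyme for full effect; nearly all actives have a fitted effect of over 35% in size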
APEX1 inh: qHTS Assay for Inhibitors of the Human Apurinic/apyrimidinic Endonuclease 1 (APE1); DNA repair nuclease/redox regulator APEX1 (Homo sapiens), P27695; recombinant APE1, TAMRA/BHQ-2 abasic DNA cleavage fluorescence; Potency, µM (series often up to 65.8 µM), for the others: top-dose activity change, negative = inhibition, actives largely listed as inhibitors; hit rate 0.35% among 350,000; AID 2517, 2012;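 also: potency is read from the fitted curve at half-maximal effect; plate controls were vehicle for no effect and reference inhibitor for full effect; nearly all actives have a fitted effect of over 55% in size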
Target sequence (P27695 whole entry, looked up): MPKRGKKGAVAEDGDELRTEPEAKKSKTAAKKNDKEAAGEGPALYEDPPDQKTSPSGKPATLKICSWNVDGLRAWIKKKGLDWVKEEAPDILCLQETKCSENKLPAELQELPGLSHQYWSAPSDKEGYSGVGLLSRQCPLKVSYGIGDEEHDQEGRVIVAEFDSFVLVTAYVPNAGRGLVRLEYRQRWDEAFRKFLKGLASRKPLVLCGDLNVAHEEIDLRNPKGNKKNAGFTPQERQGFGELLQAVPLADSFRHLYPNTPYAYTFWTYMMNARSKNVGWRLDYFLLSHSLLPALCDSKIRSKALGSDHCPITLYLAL
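Enzyme (0.75 nM final) and test compound are incubated 15 min at room temperature before adding 50 nM quenched THF abasic-site duplex. Cleavage dequenches TAMRA, followed at 525/598 nm over three reads one minute apart.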
RECQ1 helicase: qHTS Assay for Inhibitors of RecQ-Like Dna Helicase 1 (RECQ1) | ATP-dependent DNA helicase Q1 (Homo sapiens), P46063 | RECQ1 DNA unwinding, red fluorescence kinetic read | Potency, µM (doses to about 57.3 µM), for the others: top-dose activity, negative = inhibition, actives largely listed as inhibitors | hit rate 0.54% among 240,000 | AID 2549, 2010;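 also: potency is read from the fitted curve at half-maximal effect; plate controls were vehicle for no effect and no enzyme for full effect; nearly all actives have a fitted effect of over 30% in size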
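50 nM RECQ1T1 preincubated 15 min with compound in Tris pH 8.0 buffer with MgCl2, DTT, Tween-20 and 2.5 ug/ml poly(dI-dC); started with 200 nM TAMRA/BHQ-2 forked duplex and 2 mM ATP. Unwinding read as fluorescence (525/598 nm), two reads 2 h apart.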
PI5P4Ka inh: qHTS for Inhibitors of phosphatidylinositol 5-phosphate 4-kinase (PI5P4K). Phosphatidylinositol 5-phosphate 4-kinase type-2 alpha (Homo sapiens), P48426. PI5P4Kalpha enzyme, ADP-Glo luminescence, 60 min; stronger effect = lower value. max response, %. hit rate 1.2% among 330,000. AID 652105, 2013; active = max response of -50% or lower; inconclusive = between -30% and -50%; inactive = -30% or higher; also: value at the top dose of about 77 µM
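Controls without substrate or without enzyme flank wells where PI5P4Kalpha converts substrate using 5 microM ATP (final). Incubation lasts 60 minutes at room temperature; ADP formed is read by ADP-Glo luminescence.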
KAT2A inh: qHTS Assay for Inhibitors of GCN5L2 | Histone acetyltransferase KAT2A (Homo sapiens), Q92830 | GCN5L2 HAT assay, ThioGlo1 CoA-SH fluorescence | Potency, µM (top dose mostly 58.9 µM), for the others: top-dose activity change, negative = inhibition, hits mostly inhibitors | hit rate 0.21% among 390,000; also: potency is read from the fitted curve at half-maximal effect
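qHTS, 1536-well. 20nM enzyme, pH 7.5 HEPES/EDTA/Tween-20 buffer; 15 min compound preinc., RT. Start: 75uM H3(1-25), 70uM AcCoA, 50uM ThioGlo1. Read Ex340/Em540 at t=0 (autofluorescence flag) and t=20 min.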
Active calls of the source: *; i = inactive; ? = inconclusive; · = no result shown; ! = not confirmed by another sample; [ ] = remark or other dose. Unless noted, calls follow the shape of the dose curve; as a rule, active = well fitted curve in the direction sought with a large enough effect; inconclusive = small, poorly fitted or top-dose-only effect, or another doubt; inactive = no such curve, though single readings can be large; an effect the other way counts as inactive or inconclusive. Unless noted, % is scaled to controls: 0 for no effect and ±100 for the full control effect.

SMILES	FEN1 inh	BLM inh	APEX1 inh	RECQ1 helicase	PI5P4Ka inh	KAT2A inh
O=C(N/N=C/c1ccc([N+](=O)[O-])s1)c1cccc(Br)c1	4%	-17%	22µM*	-10%	-12	-9%
CC(=O)c1ccc(-c2cccc(C3C4C=CCCC4(C)C(=O)N3Cc3ccccc3)c2)cc1 (stereo not drawn)	-5%	-9%	-3%	-9%	·	·
O=C(C=C1SCCS1)/C=C/c1ccco1	-13%	?	?	-5%	-57*	?
O=C(O)c1ccc(Nc2ccc(Cl)c(Cl)c2)c([N+](=O)[O-])c1	12%	-8%	31%	·	-52*	1%
CC(=O)Oc1cc(C)c(OC(C)=O)c2ccccc12	·	4%	·	·	·	-10%
C[C@H](NC(=O)OC(C)(C)C)C(=O)c1ccco1	-12%	·	·	·	·	·
O=C(COc1ccccc1[N+](=O)[O-])Nc1cccc(C(=O)Nc2ccccc2C(=O)O)c1	?	-12%	-5%	·	-63*	?
C[n+]1cccc2cccc([O-])c21	?	25µM*	0%	?	-29	?
OC1OC[C@@H](O)[C@@H](O)[C@@H]1O (stereo partly drawn)	·	-1%	10%	-19%	·	5%
Cc1cccc(NC(=O)CSc2cn[nH]n2)c1	-2%	1%	66%	·	2	-1%
COc1ccc(C(=O)OCC(=O)c2ccco2)cc1[N+](=O)[O-]	·	·	·	·	-59*	·
CC(C)CCC[C@@H](C)[C@H]1CC[C@H]2[C@@H]3CC=C4CC(O)CC[C@]4(C)[C@H]3CC[C@]12C (stereo partly drawn)	·	-2%	-7%	-13%	·	23%
Cc1cccc(C(=O)Nc2ccc(C(=O)N/N=C/c3ccco3)cc2)c1	-18%	·	·	·	-51*	·
CC[C@H](C)[C@H](NC(=O)[C@H](CO)NC(=O)[C@H](C)NC(=O)[C@H](C)NC(=O)[C@H](CCC(N)=O)NC(=O)[C@H](CCCCN)NC(=O)[C@H](CCCN=C(N)N)NC(=O)[C@@H](N)CS)C(=O)N[C@@H](CCCCN)C(=O)N[C@H](C(=O)N[C@@H](C)C(=O)N[C@H](C(=O)N[C@@H](CO)C(=O)O)C(C)C)C(C)C	·	1%	0%	-8%	·	1%
O=C(O)c1ccc(/C=N/NC(=O)c2cc(-c3ccc4c5c(cccc35)CC4)n[nH]2)cc1	?	-19%	-10%	-13%	-73*	-23%
N[C@@H](CCCCNC(=O)CCCC[C@@H]1SC[C@H]2NC(=O)N[C@H]12)C(=O)O	·	-1%	10%	-13%	·	?
COc1ccc(OC)c(C2CC(=O)N3CN(c4ccccc4F)CSC3=C2C#N)c1 (stereo not drawn)	?	7%	?	14%	-94*	8.9µM*
COc1ccc2nc(C)cc(N/N=C/c3ccccc3)c2c1	35µM*	·	-43%	·	-30	-19%
O=C(N/N=C/c1ccc(OC(=O)c2ccccc2)c([N+](=O)[O-])c1)c1ccc(O)cc1	-1%	1%	-4%	-15%	-79*	-13%
CCCNC(=O)Cn1sc2nc(C)cc(C)c2c1=O	50µM*	-2%	1%	0%	-83*	28µM*
CCCCc1cc(=O)oc2cc(C)cc(OCC(=O)N[C@@H](CSCc3ccccc3)C(=O)O)c12	-10%	-1%	7%	·	1	1.8µM*
CC1(C)Oc2cc3c(cc2O1)OC(C)(C)O3	·	2%[12.4 µM]	?	0%[11.5 µM]	·	·
COc1ccccc1C=C1SC(=S)NC1=O	-3%	·	·	·	-72*	·
O=C(Cc1cc(=O)oc2cc(O)ccc12)NCC1CCC(C(=O)O)CC1 (stereo not drawn)	1%	0%	17%	-6%	-6	28µM*
O=C(Nc1ccc(C2=NCCN2)cc1)c1ccc(C(=O)Nc2ccc(C3=NCCN3)cc2)c([N+](=O)[O-])c1	40µM*	?	0%	9%	-28	10%
SMILES	FEN1 inh	BLM inh	APEX1 inh	RECQ1 helicase	PI5P4Ka inh	KAT2A inh
O=C(CNC(=O)c1cccc(F)c1)N/N=C/c1ccc(O)c([N+](=O)[O-])c1	-8%	4%	3%	-3%	-72*	-8%
NC(=O)C1CCN(c2nc(-c3ccccc3[N+](=O)[O-])cs2)CC1	·	·	14%	·	·	·
COc1ccc(C)c2sc(N(CCCN(C)C)C(=O)c3ccc(S(=O)(=O)N4CCc5ccccc5C4)cc3)nc12	-12%	·	·	·	4	·
COc1ccc(OC)c2sc(N(CCCN(C)C)C(=O)c3ccc(S(=O)(=O)N4CCc5ccccc5C4)cc3)nc12	·	·	30µM*	·	·	-4%
Cc1ccc(NC(=O)c2ccc(NCCc3ccccc3)c([N+](=O)[O-])c2)cc1F	-2%	-4%	9%	-6%	1	0%
CNc1ccc(Br)cc(C(=O)/C=C/c2ccc(OC)cc2OC)c1=O	?	?	-9%	-15%	?	-20%
CC#CCN1c2ccccc2[C@]23C[C@@H](C(=O)OC)N(S(=O)(=O)c4ccc(C)cc4)C2=NC(C(=O)OC)=C(C(=O)OC)[C@H]13	·	-4%[12.4 µM]	-1%[12.4 µM]	-17%[11.5 µM]	·	·
Cc1ccc(S(=O)(=O)NN2C(=O)/C(=C/c3cccs3)SC2=S)cc1	-2%	-7%	?	-7%	-59*	-26%
Nc1c(SCCC(=O)O)ccc2c1C(=O)c1ccccc1C2=O	?	-12%	25%	·	-87*	-8%
CCC(Sc1ccc2nnc(-c3cccnc3)n2n1)C(=O)O (stereo not drawn)	-18%	-1%	-4%	-2%	-58*	1%
CCn1c2ccccc2c2cc(/C=N/n3c(-c4cc(C)[nH]n4)n[nH]c3=S)ccc21	?	-11%	-1%	-16%	-60*	-20%
O=C(O)c1cc(O)c2c(c1)[C@H]([C@H]1c3cc(C(=O)O)cc(O)c3C(=O)c3c(O[C@@H]4O[C@H](CO)[C@@H](O)[C@H](O)[C@H]4O)cccc31)c1cccc(O[C@@H]3O[C@H](CO)[C@@H](O)[C@H](O)[C@H]3O)c1C2=O	·	·	0.4µM*	·	·	·
O=C(C[n+]1cccc(Cl)c1)c1ccc(O)c(O)c1	-15%	·	·	·	·	·
Cn1c(=O)c2c(SCC(=O)N3CCN(c4ccccc4)CC3)nc(C3CC3)nc2n(C)c1=O	-12%	-2%	-3%	18µM*	2	-1%
CC(Sc1nc2ccc(C(=O)c3ccccc3)cc2[nH]1)C(=O)O (stereo not drawn)	3%	-1%	-4%	·	-52*	0%
CC1(C)OB(c2cnc(C#N)nc2)OC1(C)C	18%	·	·	·	·	·
COc1ccccc1CCNC(=O)Cc1c(C)c2cc(Cl)c(O)cc2oc1=O	-3%	3%	·	·	·	32µM*
CC[C@]12c3[nH]c4cc(CCC(=O)N(C)C)ccc4c3CCN1C(=O)[C@@H](CC(=O)NCCC1=CCCCC1)C[C@@H]2C(=O)N1CCN(C(=O)c2ccco2)CC1	-3%	·	-4%	·	-29	-2%
COc1ccc(N(C(=O)c2ccc(OC)c(OC)c2)S(=O)(=O)c2ccc(Cl)cc2)cc1	89µM*	-12%	·	·	·	-12%
COc1ccc(-c2nnc3ccc(SCC(=O)Nc4nccs4)nn23)cc1OC	-2%	13%	3%	-2%	-16	-12%

High-throughput results deposited in PubChem by National Center for Advancing Translational Sciences (NCATS).
